# Experimental data: PubChem BioAssay (Tox21)
# “And” between values parts separate entries of the source, which are not always exact repeats. Identical values can stand only once. Records with an inconclusive call do not appear. A call without a number means that no potency is given here. Where a structure was tested more than once in an assay, its records may differ in their call. The source made the active and inactive calls. Unless noted, calls come from the whole dose curve; as a rule, active = well fitted curve in the direction sought with a large enough effect in the repeat runs; inconclusive = weak or mixed curves; inactive = flat fitted curve, though single readings scatter.
# How the values were obtained:
# [1] = qHTS assay to test for compound auto fluorescence at 535 nm (green) in HEK293 cells (AID 720680)
# [2] = qHTS assay to test for compound auto fluorescence at 460 nm (blue) in HEK293 cell free culture (AID 720681)
# How it was run: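 Compounds were added to cell-free DMEM with 10% FBS and fluorescence read directly. The blue channel used 405 nm excitation and 460 nm emission, with triamterene as the reference fluorophore.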
# [3] = qHTS assay to test for compound auto fluorescence at 535 nm (green) in HEK293 cell free culture (AID 720682)
# How it was run: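 Measurement is a direct plate read of green fluorescence (485 nm in, 535 nm out) after compound addition to serum-supplemented DMEM lacking cells, with fluorescein used to express intensities.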
# [4] = qHTS assay to test for compound auto fluorescence at 590 nm (red) in HEK293 cell free culture (AID 720683)
# How it was run: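 Cell-free wells of DMEM with 10% FBS received compound, and intrinsic fluorescence was read at excitation/emission 540/590 nm. Values expressed as equivalence to Rose Bengal sodium.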
# [5] = qHTS assay to test for compound auto fluorescence at 590 nm (red) in HepG2 cell free culture (AID 720684)
# How it was run: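 Rose Bengal sodium served as the reference for red signal. Test compounds were dispensed into serum-containing MEM (10% FBS) without cells, and plates were read at 540/590 nm.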
# [6] = qHTS assay to test for compound auto fluorescence at 460 nm (blue) in HepG2 cell free culture (AID 720685)
# How it was run: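 Cell-free plates of MEM plus 10% FBS received 23 nL compound or DMSO vehicle; blue-channel (405/460 nm) intensity scored against triamterene as reference fluorophore.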
# [7] = qHTS assay to test for compound auto fluorescence at 535 nm (green) in HepG2 cell free culture (AID 720686)
# [8] = qHTS assay to test for compound auto fluorescence at 460 nm (blue) in HepG2 cells (AID 720687)
# How it was run: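 HepG2 cells in MEM with 10% FBS, attached overnight at 37 C, were exposed to compound or DMSO for 1 hr at 37 C, 5% CO2. Blue fluorescence was read at 405/460 nm, with triamterene as reference fluorophore.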
# [9] = target: Glucocorticoid receptor (Homo sapiens) (UniProt P04150); experiment: qHTS assay to identify small molecule agonists of the glucocorticoid receptor (GR) signaling pathway (AID 720691; active = well fitted activation curve with a large enough effect in the signal ratio in the repeat runs, not every such curve was filed as active; the % refers to the signal ratio; note: potency is the fitted concentration of half-maximal effect)
# How it was run: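 A HeLa cervical cancer line expressing GR and a glucocorticoid response element-driven beta-lactamase gene is treated with compounds for 18 h; LiveBLAzer B/G FRET substrate is then applied and fluorescence read.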
# [10] = target: Glucocorticoid receptor (Homo sapiens) (UniProt P04150); experiment: qHTS assay to identify small molecule antagonists of the glucocorticoid receptor (GR) signaling pathway (AID 720692; active = well fitted inhibition curve with a large enough effect in the signal ratio in the repeat runs, not every such curve was filed as active; the % refers to the signal ratio; note: potency is the fitted concentration of half-maximal effect)
# How it was run: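 GRE-bla HeLa line, dex-stimulated (5 nM final). Compound exposure 18 h, 37 C. Beta-lactamase FRET read after 2 h RT substrate.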
# Chain of Glucocorticoid receptor (Homo sapiens) (P04150 whole entry, looked up): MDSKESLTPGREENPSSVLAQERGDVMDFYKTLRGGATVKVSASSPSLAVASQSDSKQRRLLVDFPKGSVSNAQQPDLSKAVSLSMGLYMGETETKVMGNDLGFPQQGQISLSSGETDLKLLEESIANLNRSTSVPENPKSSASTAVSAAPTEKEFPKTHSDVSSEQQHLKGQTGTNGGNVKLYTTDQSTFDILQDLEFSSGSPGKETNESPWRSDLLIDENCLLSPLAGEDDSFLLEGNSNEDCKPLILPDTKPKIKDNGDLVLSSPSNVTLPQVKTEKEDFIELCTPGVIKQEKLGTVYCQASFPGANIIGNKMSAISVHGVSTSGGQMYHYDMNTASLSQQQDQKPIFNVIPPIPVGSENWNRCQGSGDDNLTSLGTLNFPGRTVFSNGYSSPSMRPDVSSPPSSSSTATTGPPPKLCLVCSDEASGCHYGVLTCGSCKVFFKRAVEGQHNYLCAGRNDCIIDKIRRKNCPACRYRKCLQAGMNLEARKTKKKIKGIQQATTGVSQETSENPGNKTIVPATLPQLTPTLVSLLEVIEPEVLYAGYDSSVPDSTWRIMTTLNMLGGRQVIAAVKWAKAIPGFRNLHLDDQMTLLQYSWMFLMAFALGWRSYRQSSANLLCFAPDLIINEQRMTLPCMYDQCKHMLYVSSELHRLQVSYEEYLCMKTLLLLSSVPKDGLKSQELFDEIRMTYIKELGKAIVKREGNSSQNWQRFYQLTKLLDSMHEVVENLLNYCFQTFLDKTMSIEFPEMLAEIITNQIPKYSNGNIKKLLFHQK
SMILES,Potency [1],Potency [2],Potency [3],outcome [4],outcome [5],Potency [6],Potency [7],Potency [8],Potency [9],Potency [10],"fluorescence, % of fluorescein [1]","fluorescence, % of fluorescent control [2]",activity change [3],"fluorescence, % of fluorescent control [4]","fluorescence, % of Rose Bengal [5]","fluorescence, % of fluorescent control [6]","fluorescence, % of fluorescein control [7]","fluorescence, % of fluorescent control [8]"
O=C1NCC2(CCN(CCc3ccccc3)CC2)O1,inactive,inactive,inactive,inactive,inactive,inactive,inactive,inactive,inactive,inactive,,,,,,,,
Cc1ccc(S(=O)(=O)Oc2ccc(N=Nc3ccc(-c4ccc(N=Nc5c(O)ccc6cc(S(=O)(=O)O)cc(S(=O)(=O)O)c56)c(C)c4)cc3C)cc2)cc1,inactive,inactive,inactive,inactive,inactive,inactive,inactive,inactive,inactive,,,,,,,,,
NCCCCCC(=O)O,,,,,,,,,inactive,,-0.0215% [at 18.6 µM] (inactive),0.0269% [at 18.6 µM] (inactive),"0.0558% [at 18.6 µM, stronger effect = higher value] (inactive)",-0.0259% [at 18.6 µM] (inactive),0.496% [at 18.6 µM] (inactive),0.0102% [at 18.6 µM] (inactive),-0.0066% [at 18.6 µM] (inactive),-0.0854% [at 18.6 µM] (inactive)
CCC(C)(C)C(=O)O[C@H]1C[C@@H](C)C=C2C=C[C@H](C)[C@H](CC[C@@H]3C[C@@H](O)CC(=O)O3)[C@H]21,inactive,inactive,inactive,inactive,inactive,inactive,inactive,inactive,6.44 µM (active) and inactive,,,,,,,,,
CCCC(=O)c1ccccc1,inactive,inactive,inactive,inactive,inactive,inactive,inactive,inactive,inactive,inactive,,,,,,,,
C[N+]1([O-])CCOCC1,inactive,inactive,inactive,inactive,inactive,inactive,inactive,inactive,inactive,,,,,,,,,
C=CC(=O)OCCCCCCOC(=O)C=C,inactive,inactive,inactive,inactive,inactive,inactive,inactive,inactive,inactive,39.4 µM (active) and 43.6 µM (active),,,,,,,,
Cc1ccnc2c1NC(=O)c1cccnc1N2C1CC1,inactive,inactive,inactive,inactive,inactive,inactive,inactive,inactive,inactive,inactive,,,,,,,,
C=C(C)C1CC=C(C)C(OC(C)=O)C1 (stereo not drawn),inactive,inactive,inactive,inactive,inactive,inactive,inactive,inactive,inactive,inactive,,,,,,,,
N[C@@H]1CONC1=O,inactive,inactive,inactive,inactive,inactive,inactive,inactive,inactive,inactive,,,,,,,,,
NCCO,inactive,inactive,inactive,inactive,inactive,inactive,inactive,inactive,inactive,,,,,,,,,
CC(C)(C)c1ccc(O)c(C(C)(C)C)c1,inactive,inactive,inactive,inactive,inactive,inactive,inactive,inactive,,,,,,,,,,
CCOC(=O)C(C)C(C)=O (stereo not drawn),inactive,inactive,inactive,inactive,inactive,inactive,inactive,inactive,inactive,,,,,,,,,
c1ccc2c(c1)-c1cccc3c1c-2cc1ccccc13,inactive,inactive,inactive,inactive,inactive,inactive,inactive,inactive,21.4 µM [fluorescent] (active) and 49 µM [fluorescent] (active),,,,,,,,,
C=C(C)C(=O)O,inactive,inactive,inactive,inactive,inactive,inactive,inactive,inactive,inactive,,,,,,,,,
COc1cc(C(=S)N2CCOCC2)ccc1O,inactive,inactive,inactive,inactive,inactive,inactive,inactive,inactive,inactive,inactive,,,,,,,,
CC[C@]1(O)C[C@@H]2CN(CCc3c([nH]c4ccccc34)[C@@](C(=O)OC)(c3cc4c(cc3OC)N(C)[C@H]3[C@@](O)(C(=O)OC)[C@H](OC(C)=O)[C@]5(CC)C=CCN6CC[C@]43[C@@H]65)C2)C1,inactive,inactive,inactive,inactive,inactive,inactive,inactive,inactive,inactive,,,,,,,,,
CCn1cc(C(=O)O)c(=O)c2cc(F)c(N3CCNC(C)C3)c(F)c21 (stereo not drawn),inactive,inactive,inactive,inactive,inactive,inactive,inactive,inactive,inactive,inactive,,,,,,,,
Cc1cc(C(C)(C)C)c(O)c(C(C)(C)C)c1,inactive,inactive,inactive,inactive,inactive,inactive,inactive,inactive,inactive,,,,,,,,,
O=C(OCc1ccccc1)c1ccc(O)cc1,inactive,inactive,inactive,inactive,inactive,inactive,inactive,inactive,inactive,inactive,,,,,,,,
CC(=O)Nc1ccc(C(=O)CCl)cc1,inactive,inactive,inactive,inactive,inactive,inactive,inactive,inactive,inactive,inactive,,,,,,,,
COC(c1ccccc1)(c1ccccc1)[C@H](Oc1nc(C)cc(C)n1)C(=O)O,inactive,inactive,inactive,inactive,inactive,inactive,inactive,inactive,inactive,,,,,,,,,
Nc1cc(Cl)c(-c2cc(Cl)c(N)cc2Cl)cc1Cl,inactive,,inactive,inactive,inactive,inactive,inactive,inactive,,,,,,,,,,
